CHT block: human CHT choline transport inhibition. CHT-expressing cells, membrane potential dye, choline response; active compounds read low. 0.86% of 310,000 active. B-score at 10 µM. Q9GZV3;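 active = B-score over 3 SD under the library average, and starting fluorescence ratio not unusually high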;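 note: choline stimulus applied at its EC90 after an EC20 pre-addition; B-score computed on integrated fluorescence ratio after choline addition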
CHT allo act: allosterically activates the human high affinity choline transporter; B-score at 10 µM; 0.49% of 310,000 active; AID 488977; Q9GZV3; CHT-expressing cells, membrane potential dye, choline EC20; active compounds read high; LV-AA mutant CHT in HEK293 cells;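 active = initial fluorescence not abnormally high and integrated response B-score, plate-corrected, over 3 SD above library mean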
PHOSPHO1 block: inhibitors of human PHOSPHO1 phosphatase; Q8TCT1; recombinant PHOSPHO1, absorbance phosphatase assay; inhibition, % at 13.3 µM; 1.1% of 290,000 active; AID 1565; in the data active = inhibition above about 60%
Target sequence (Q8TCT1 whole entry, looked up): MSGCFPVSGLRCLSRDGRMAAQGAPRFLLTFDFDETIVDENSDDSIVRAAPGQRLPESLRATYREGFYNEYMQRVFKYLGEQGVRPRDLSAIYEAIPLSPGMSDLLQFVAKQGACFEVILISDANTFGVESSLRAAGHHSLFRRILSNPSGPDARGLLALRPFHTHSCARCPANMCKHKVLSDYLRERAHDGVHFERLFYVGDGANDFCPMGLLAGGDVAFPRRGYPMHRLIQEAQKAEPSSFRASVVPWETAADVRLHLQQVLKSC
TMEM16A act: mouse TMEM16A channel activation, primary screen; 0.3% of 340,000 active; HEK293 TMEM16A/YFP-H148Q/I152L, iodide quench fluorescence; active compounds read low; Q8BHY3; B-score at 10 µM;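 active = fluorescence-ratio B-score plate-corrected deviation score at least 3 library SD below zero, with starting fluorescence score within 5 deviations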;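 note: channel opened by trigger with iodide after compound preincubation; score built on the fluorescence ratio of max minus min over baseline; more negative score means more quench and so TMEM16A activation or potentiation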
ANO1 block: blocks the mouse calcium-activated chloride channel TMEM16A | HEK293 TMEM16A/YFP iodide influx fluorescence, ionomycin | normalized B-score (activity score, 25-100; higher = stronger inhibition) at 10 µM | 1.2% of 310,000 active;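 active = ratio plate-corrected score three or more library SD toward inhibition, starting fluorescence score within five deviations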;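 note: score derived from kinetic fluorescence span divided by baseline fluorescence per well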
HDAC3 inhib: human HDAC3 inhibition. O15379. recombinant HDAC3, fluorogenic peptide/trypsin coupled, fluorescence. inhibition, % at 8.3 µM. 0.15% of 320,000 active. AID 2718; in the data active = inhibition above about 26%, passing the limit was not always enough
* marks the source's active call; other numbers are inactive results. A selection: hits, their analogues and other compounds. The true share with any hit is near 3.2%.

What do the screens show for `O=C1SC(c2ccccc2)=N/C1=C/c1ccco1`?
CHT block: inactive; CHT allo act: inactive; PHOSPHO1 block: 73*; TMEM16A act: inactive; ANO1 block: inactive; HDAC3 inhib: 1

What do the screens show for `COc1ccc(N(C)S(=O)(=O)c2ccc3c(c2)NC(=O)CC(=O)N3)c(OC)c1`?
CHT block: inactive; CHT allo act: inactive; PHOSPHO1 block: 70*; TMEM16A act: inactive; ANO1 block: inactive; HDAC3 inhib: 2

What do the screens show for `O=C(NCCc1ccccc1)C1CC(=O)N(C2CCCC2)C1` (stereo not drawn)?
CHT block: inactive; CHT allo act: inactive; PHOSPHO1 block: 16; TMEM16A act: inactive; ANO1 block: inactive; HDAC3 inhib: 1

How did Cc1cccc(N2CCN(CC(=O)Nc3ccc(S(=O)(=O)N4CCOCC4)cc3)CC2)c1C do in these assays?
CHT block: inactive; CHT allo act: inactive; PHOSPHO1 block: 18; TMEM16A act: inactive; ANO1 block: 25*; HDAC3 inhib: -1

How did Cn1nnc(C(O)CN2CCOCC2)n1 (stereo not drawn) do in these assays?
CHT block: inactive; CHT allo act: inactive; PHOSPHO1 block: -8; TMEM16A act: inactive; ANO1 block: inactive; HDAC3 inhib: 10

Results for O=[N+]([O-])c1ccc(C[n+]2cc(-c3ccccc3)n3c2CCCCC3)cc1 ?
CHT block: inactive; CHT allo act: inactive; PHOSPHO1 block: 10; TMEM16A act: inactive; ANO1 block: inactive; HDAC3 inhib: 3

How did N#Cc1ccc(-c2cn3c(n2)SCC3)cc1 do in these assays?
CHT block: inactive; CHT allo act: inactive; PHOSPHO1 block: 2; TMEM16A act: inactive; ANO1 block: inactive; HDAC3 inhib: -83

How did Cc1nc(SCC(=O)NC(=O)NCc2ccco2)nc(C)c1C do in these assays?
CHT block: inactive; CHT allo act: inactive; PHOSPHO1 block: -1; TMEM16A act: inactive; ANO1 block: inactive; HDAC3 inhib: 1

What do the screens show for `Nc1cc(C(=O)O)ccc1Sc1ccccc1C(=O)O`?
CHT block: inactive; CHT allo act: inactive; PHOSPHO1 block: 63*; TMEM16A act: inactive; ANO1 block: inactive; HDAC3 inhib: -5

Results for CN(C)C(=O)c1cnc(-c2ccccc2)nc1-c1ccccc1 ?
CHT block: inactive; CHT allo act: inactive; TMEM16A act: inactive; ANO1 block: inactive; HDAC3 inhib: -1

What do the screens show for `CC1(C)[C@@H](O)CC[C@]2(C)C3C(O)C=C4[C@H]5C[C@@](C)(C(=O)O)CC[C@]5(C)CC[C@]4(C)[C@]3(C)CC[C@@H]12` (stereo partly drawn)?
CHT block: inactive; CHT allo act: inactive; PHOSPHO1 block: 13; ANO1 block: 100*; HDAC3 inhib: 0

Results for Cc1cc(NCC2CCCCC2)nc2ccccc12 ?
CHT block: inactive; CHT allo act: inactive; PHOSPHO1 block: 20; TMEM16A act: inactive; ANO1 block: inactive; HDAC3 inhib: -1

How did CC(C)N(CC(N)=O)c1ncnc2sc(-c3ccccc3)cc12 do in these assays?
CHT block: inactive; CHT allo act: inactive; PHOSPHO1 block: 38; TMEM16A act: inactive; ANO1 block: inactive; HDAC3 inhib: 8

What do the screens show for `Oc1sc(C=Nc2ccccc2)c2ccccc12`?
CHT block: inactive; CHT allo act: inactive; PHOSPHO1 block: 65*; TMEM16A act: inactive; ANO1 block: inactive; HDAC3 inhib: -3

What do the screens show for `COc1ccc2[nH]cc(C(=O)CNc3nc(C)cs3)c2c1`?
CHT block: inactive; CHT allo act: inactive; PHOSPHO1 block: 89*; TMEM16A act: inactive; ANO1 block: inactive; HDAC3 inhib: 8

Results for CCOC(=O)c1c(NC(=O)CSc2nnc(C)s2)sc2c1CCN(C)C2 ?
CHT block: inactive; CHT allo act: 7.6*; PHOSPHO1 block: -10; TMEM16A act: inactive; ANO1 block: inactive; HDAC3 inhib: inconclusive

What do the screens show for `CN(CC(=O)Nc1sc2c(c1C#N)CCCCC2)Cc1nc2ccccc2c(=O)[nH]1`?
CHT block: inactive; CHT allo act: inactive; PHOSPHO1 block: 8; TMEM16A act: inactive; ANO1 block: inactive; HDAC3 inhib: 5

Screening results from PubChem BioAssay.
